In the supplement of paper PMC9262897, “Low-cost anti-mycobacterial drug discovery using engineered E. coli” (Nature Communications, 2022):
Where a name gives a salt, the structure may show the parent alone. ± gives the standard deviation of the averaged measurements.

Experiments:
Test in all cases: growth (OD600 after 10 h); higher = more growth (less inhibition)
[1] = tested on: E. coli TESEC Alr+ wild-type control; conditions: compound 0.1 mM; raw OD600 reference: median of DMSO wells 0.241, cell-free background 0.041
Protocol: (§1)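 TESEC Mtb Alr E. coli, or the Alr+ wild-type control, in 384-well plates with Prestwick library compounds at 0.1 mM and 1% DMSO, across arabinose induction levels of 1E3 to 1E7 nM. Growth is read as OD600 after 10 h at 37 °C in triplicate biological replicates.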

E. coli TESEC Mtb Alr [2] = conditions: compound 0.1 mM
Protocol: as §1

E. coli TESEC Mtb Asd = conditions: compound 0.1 mM
Protocol: (§2)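 TESEC E. coli strains in which the native enzyme is deleted and replaced by arabinose-inducible Mtb Asd, DapB, CysH or TrpD, each grown in its selective medium. Strains were screened against the Prestwick library at 0.1 mM and 1% DMSO in 384-well format at low and high arabinose induction. Growth is read as OD600 after 10 h in triplicate.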

E. coli TESEC Mtb DapB = conditions: compound 0.1 mM
Protocol: as §2

[3] = tested on: E. coli TESEC Alr+ wild-type control; conditions: compound 0.1 mM; raw OD600 reference: median of DMSO wells 0.49, cell-free background 0.052
Protocol: (§3)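 TESEC Mtb Alr E. coli (ΔaraC ΔtolC ΔentC Δalr ΔdadX, arabinose-inducible Mtb Alr) or the Alr+ wild-type control strain, grown in defined M9-fructose medium without D-alanine in 96-well plates with Prestwick library compounds at 0.1 mM and 1% DMSO. Low Alr induction is 0.1 µM arabinose and high induction is 10 mM arabinose.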

E. coli TESEC Mtb Alr [4] = conditions: compound 0.1 mM; remark: listed apart in the source
Protocol: as §3

[5] = arabinose 1000 nM, raw OD600 reference: median of DMSO wells 0.294, cell-free background 0.041
[6] = arabinose 10000 nM, raw OD600 reference: median of DMSO wells 0.264, cell-free background 0.041
[7] = arabinose 100000 nM, raw OD600 reference: median of DMSO wells 0.201, cell-free background 0.041
[8] = arabinose 1000000 nM, raw OD600 reference: median of DMSO wells 0.193, cell-free background 0.041
[9] = arabinose 10000000 nM, raw OD600 reference: median of DMSO wells 0.146, cell-free background 0.041
[10] = arabinose induction (level): High, raw OD600 reference: median of DMSO wells 0.331, cell-free background 0.041
[11] = arabinose induction (level): Low, raw OD600 reference: median of DMSO wells 0.417, cell-free background 0.041
[12] = arabinose induction (level): High, raw OD600 reference: median of DMSO wells […], cell-free background 0.041
[13] = arabinose induction (level): Low, raw OD600 reference: median of DMSO wells 0.227, cell-free background 0.041
[14] = arabinose 100 nM, raw OD600 reference: median of DMSO wells 0.413, cell-free background 0.052
[15] = arabinose 10000000 nM, raw OD600 reference: median of DMSO wells […], cell-free background 0.052

SMILES | growth [1] | growth (E. coli TESEC Mtb Alr [2]; [5]) | growth (E. coli TESEC Mtb Alr [2]; [6]) | growth (E. coli TESEC Mtb Alr [2]; [7]) | growth (E. coli TESEC Mtb Alr [2]; [8]) | growth (E. coli TESEC Mtb Alr [2]; [9]) | growth (E. coli TESEC Mtb Asd; [10]) | growth (E. coli TESEC Mtb Asd; [11]) | growth (E. coli TESEC Mtb DapB; [12]) | growth (E. coli TESEC Mtb DapB; [13]) | growth [3] | growth (E. coli TESEC Mtb Alr [4]; [14]) | growth (E. coli TESEC Mtb Alr [4]; [15])
CC(N)CCCC(C)(C)O (stereo not drawn) [Heptaminol hydrochloride] | 0.252 ± 0.0036 | 0.285 ± 0.011 | 0.26 ± 0.013 | 0.204 ± 0.04 | 0.1796 ± 0.0016 | 0.141 ± 0.0064 | 0.357 ± 0.015 | 0.442 ± 0.022 | 0.188 ± 0.0059 | 0.195 ± 0.02 | 0.501 ± 0.054 | 0.407 ± 0.011 | 0.36 ± 0.0092
CC[C@H](c1ccc(O)cc1)[C@@H](CC)c1ccc(O)cc1 [Hexestrol] | 0.0495 ± 0.0091 | 0.048 ± 0.0092 | 0.0398 ± 0.00072 | 0.0479 ± 0.0054 | 0.0459 ± 0.0019 | 0.0616 ± 0.024 | 0.0495 ± 0.0033 | 0.0486 ± 0.0013 | 0.0653 ± 0.019 | 0.054 ± 0.0072 | 0.054 ± 0.0093 | 0.0666 ± 0.025 | 0.05173 ± 0.0004
CC(C(=O)O)c1ccc(C(=O)c2cccs2)cc1 (stereo not drawn) [Suprofen] | 0.2321 ± 0.0022 | 0.263 ± 0.015 | 0.254 ± 0.008 | 0.205 ± 0.0094 | 0.214 ± 0.0056 | 0.138 ± 0.0024 | 0.368 ± 0.056 | 0.365 ± 0.054 | 0.213 ± 0.0048 | 0.196 ± 0.029 | 0.605 ± 0.029 | 0.382 ± 0.01 | 0.3826 ± 0.0029
CC(C)(CO)C(O)C(=O)NCCCO (stereo not drawn) [Panthenol (D)] | 0.261 ± 0.0085 | 0.296 ± 0.01 | 0.261 ± 0.0092 | 0.216 ± 0.053 | 0.192 ± 0.0077 | 0.147 ± 0.0069 | 0.357 ± 0.034 | 0.409 ± 0.043 | 0.185 ± 0.0037 | 0.219 ± 0.024 | 0.5 ± 0.047 | 0.406 ± 0.011 | 0.287 ± 0.13
CCCCNC(=O)NS(=O)(=O)c1ccc(C)cc1 [Tolbutamide] | 0.253 ± 0.0049 | 0.295 ± 0.005 | 0.243 ± 0.0065 | 0.191 ± 0.018 | 0.16 ± 0.006 | 0.136 ± 0.0022 | 0.222 ± 0.016 | 0.405 ± 0.074 | 0.187 ± 0.021 | 0.186 ± 0.012 | 0.521 ± 0.12 | 0.409 ± 0.006 | 0.352 ± 0.021
NCC[C@H](O)C(=O)N[C@@H]1C[C@H](N)[C@@H](O[C@H]2O[C@H](CN)[C@@H](O)[C@H](O)[C@H]2O)[C@H](O)[C@H]1O[C@H]1O[C@H](CO)[C@@H](O)[C@H](N)[C@H]1O [Amikacin hydrate] | 0.04273 ± 0.00012 | 0.0418 ± 0.00079 | 0.039 ± 0.0001 | 0.0425 ± 0.0009 | 0.03943 ± 0.00021 | 0.0506 ± 0.00051 | 0.0495 ± 0.0018 | 0.0485 ± 0.0012 | 0.0548 ± 0.0017 | 0.0518 ± 0.0032 | 0.0539 ± 0.00071 | 0.0563 ± 0.0034 | 0.0532 ± 0.0009
C[C@]12CCC(=O)C=C1CC[C@@H]1[C@@H]2C(=O)C[C@@]2(C)[C@H]1CC[C@]2(O)C(=O)CO [Cortisone] | 0.216 ± 0.0023 | 0.278 ± 0.0049 | 0.237 ± 0.014 | 0.176 ± 0.011 | 0.1797 ± 0.00035 | 0.128 ± 0.0041 | 0.396 ± 0.078 | 0.445 ± 0.041 | 0.19 ± 0.0096 | 0.223 ± 0.023 | 0.46 ± 0.066 | 0.41 ± 0.0069 | 0.336 ± 0.0035
CC(C)COCC(CN(Cc1ccccc1)c1ccccc1)N1CCCC1 (stereo not drawn) [Bepridil hydrochloride] | 0.03963 ± 0.00021 | 0.03953 ± 0.00038 | 0.03937 ± 0.00031 | 0.04057 ± 0.00029 | 0.03933 ± 5.8e-05 | 0.0411 ± 0.0014 | 0.04653 ± 0.00032 | 0.0475 ± 0.0016 | 0.0467 ± 0.0011 | 0.04587 ± 0.00031 | 0.04887 ± 0.00032 | 0.304 ± 0.21 | 0.0512 ± 0.0012
CC(=C(CCO)SSCC1CCCO1)N(C=O)Cc1cnc(C)nc1N (stereo in doubt) [Fursultiamine Hydrochloride] | 0.245 ± 0.0085 | 0.313 ± 0.0078 | 0.282 ± 0.0063 | 0.208 ± 0.023 | 0.22 ± 0.0094 | 0.132 ± 0.0026 | 0.215 ± 0.0087 | 0.275 ± 0.052 | 0.195 ± 0.024 | 0.247 ± 0.012 | 0.583 ± 0.044 | 0.399 ± 0.013 | 0.323 ± 0.019
CCOC(=O)N1CCC(=C2c3ccc(Cl)cc3CCc3cccnc32)CC1 [Loratadine] | 0.146 ± 0.0043 | 0.17 ± 0.0039 | 0.205 ± 0.0047 | 0.173 ± 0.0098 | 0.0897 ± 0.0023 | 0.103 ± 0.0051 | 0.175 ± 0.01 | 0.246 ± 0.023 | 0.195 ± 0.0081 | 0.179 ± 0.0076 | 0.402 ± 0.0043 | 0.391 ± 0.0066 | 0.0517 ± 0.00062
N=C(N)NC(=O)c1nc(Cl)c(N)nc1N [Amiloride hydrochloride dihydrate] | 0.236 ± 0.012 | 0.291 ± 0.021 | 0.257 ± 0.003 | 0.255 ± 0.016 | 0.181 ± 0.0048 | 0.15 ± 0.0063 | 0.387 ± 0.036 | 0.428 ± 0.033 | 0.203 ± 0.0053 | 0.278 ± 0.035 | 0.497 ± 0.071 | 0.407 ± 0.014 | 0.392 ± 0.015
COc1ccc2c(c1)c(CC(=O)OCC(=O)O)c(C)n2C(=O)c1ccc(Cl)cc1 [Acemetacin] | 0.154 ± 0.0063 | 0.198 ± 0.012 | 0.195 ± 0.0045 | 0.139 ± 0.0049 | 0.109 ± 0.0015 | 0.131 ± 0.0045 | 0.21 ± 0.078 | 0.211 ± 0.012 | 0.152 ± 0.0045 | 0.185 ± 0.024 | 0.363 ± 0.021 | 0.362 ± 0.084 | 0.183 ± 0.012
O=C(CCCCC(=O)Nc1c(I)cc(I)c(C(=O)O)c1I)Nc1c(I)cc(I)c(C(=O)O)c1I [Iodipamide] | 0.249 ± 0.012 | 0.298 ± 0.0095 | 0.245 ± 0.0068 | 0.191 ± 0.0062 | 0.17 ± 0.0029 | 0.143 ± 0.0046 | 0.436 ± 0.022 | 0.452 ± 0.049 | 0.213 ± 0.0095 | 0.239 ± 0.03 | 0.527 ± 0.092 | 0.407 ± 0.013 | 0.346 ± 0.014
CN(C)CCOC(=O)C(c1ccccc1)C1(O)CCCC1 (stereo not drawn) [Cyclopentolate hydrochloride] | 0.219 ± 0.0068 | 0.29 ± 0.0093 | 0.27 ± 0.01 | 0.183 ± 0.014 | 0.19 ± 0.018 | 0.133 ± 0.0078 | 0.198 ± 0.013 | 0.334 ± 0.1 | 0.192 ± 0.021 | 0.231 ± 0.045 | 0.54 ± 0.099 | 0.4313 ± 0.0024 | 0.316 ± 0.018
C[C@@H]1CN(c2c(F)c(N)c3c(=O)c(C(=O)O)cn(C4CC4)c3c2F)C[C@H](C)N1 [Sparfloxacin] | 0.0414 ± 0.0019 | 0.0409 ± 0.0011 | 0.0398 ± 0.0002 | 0.0433 ± 0.0046 | 0.04 ± 0.00078 | 0.04067 ± 0.00038 | 0.04863 ± 0.0004 | 0.0462 ± 0.0031 | 0.0488 ± 0.00061 | 0.04823 ± 0.00038 | 0.0553 ± 0.0029 | 0.0536 ± 0.0018 | 0.051 ± 0.00046
CC(=O)[C@@]12O[C@](C)(c3ccccc3)O[C@@H]1C[C@H]1[C@@H]3CCC4=CC(=O)CC[C@]4(C)[C@H]3CC[C@@]12C [Algestone acetophenide] | 0.232 ± 0.0045 | 0.323 ± 0.053 | 0.265 ± 0.029 | 0.173 ± 0.031 | 0.115 ± 0.0061 | 0.211 ± 0.0087 | 0.231 ± 0.0044 | 0.278 ± 0.038 | 0.15 ± 0.015 | 0.171 ± 0.0092 | 0.381 ± 0.016 | 0.413 ± 0.011 | 0.117 ± 0.013
